Reference: the supplement of paper PMC4166925
± gives the standard deviation of the averaged measurements. Whole data set: some 33,000 sequences, median “E-score (dimensionless, -0.5 to 0.5)” near -0.049, cut for the highest 2% near 0.37. Many of the other results were omitted from the sample, so the highest values are more common in it than they were.

System: T1, PmTbr T-box DNA-binding domain (GST fusion)
T1 sequence: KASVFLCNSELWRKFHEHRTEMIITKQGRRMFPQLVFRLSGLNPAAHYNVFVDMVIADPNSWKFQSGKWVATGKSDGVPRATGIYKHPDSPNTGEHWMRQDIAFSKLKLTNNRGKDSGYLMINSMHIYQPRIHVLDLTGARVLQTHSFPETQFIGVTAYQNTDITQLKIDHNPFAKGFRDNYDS
Assay: PBM E-score of 8-mer (E-score (dimensionless, -0.5 to 0.5)); Tbr is Tbrain of the sea star Patiria miniata (Pm) or the sea urchin Strongylocentrotus purpuratus (Sp); higher = stronger binding preference
Settings: the construct has about 5 more residues each side
Description: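 Universal protein-binding microarray (Agilent AMADID 016060, 60-bp probes with a 35-bp variable region) incubated with 200 nM GST-fused Patiria miniata Tbr T-box DNA-binding domain (residues 272-466) in PBS pH 7.5. Scored for every ungapped 8-mer (given with its reverse complement) by the Universal PBM Analysis Suite as E-score (modified Wilcoxon-Mann-Whitney enrichment, range -0.5 to 0.5; >0.45 counts as bound) and Z-score of median probe intensity. Two replicate arrays (datasets 1 and 2).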
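Note: 200 nM protein in PBS on universal arrays averaged over duplicate arrays.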

Sequence	PBM E-score of 8-mer
CTAGTCCC	-0.132 ± 0.064
CTTGGAAA	-0.0932 ± 0.023
ACATTTCA	0.125 ± 0.0075
GCTAACAA	0.252 ± 0.013
CATGTCAC	0.352 ± 0.0093
ATTGTCAA	0.248 ± 0.039
CGCACCAG	0.2978 ± 0.0014
GAACACTA	0.051 ± 0.077
ACCGAATG	-0.119 ± 0.0097
GACAACAC	0.391 ± 0.014
ACGACACC	0.421 ± 0.018
CTCCATTC	-0.243 ± 0.042
CAGCACCA	0.0936 ± 0.032
GGTTAACA	0.255 ± 0.026
CACACGTC	0.4359 ± 0.0027
AAGGTGGC	0.383 ± 0.021
AACACGCT	0.197 ± 0.011
AGAAGGTC	-0.315 ± 0.034
ACGCATTC	0.0134 ± 0.0026
CGAAATCG	0.231 ± 0.046
ATAGCACA	0.174 ± 0.035
AAGTGAAA	0.154 ± 0.056
CGTGCTCC	-0.172 ± 0.017
ATGCTAAC	0.0631 ± 0.061
ATTCACCA	0.0566 ± 0.052

Sequence	PBM E-score of 8-mer
AGGGGAGG	-0.223 ± 0.07
TGAGGGAA	-0.0537 ± 0.066
ATGGTGTC	0.383 ± 0.02
AGCACCTA	0.435 ± 0.00088
ACGTGAGG	0.159 ± 0.04
ATGAGCAC	-0.247 ± 0.061
AGGTGCTG	0.414 ± 0.019
GCTCAATA	-0.0299 ± 0.077
GAGTGTGA	0.4754 ± 0.0017
GAACTGAA	-0.228 ± 0.021
CGGGTGCC	0.247 ± 0.024
ATAGGTGG	0.26 ± 0.051
ATATACGG	-0.038 ± 0.039
ACCTGTGC	0.0647 ± 0.0069
AGCAGGGA	0.00886 ± 0.045
ATTAACAC	0.449 ± 0.0075
AGTCGCAC	0.395 ± 0.026
GGTGTTGA	0.4746 ± 0.0036
AACCTTTA	-0.0895 ± 0.057
AACAGTGC	0.0577 ± 0.058
ACAAGTCT	0.103 ± 0.044
AACTGCAT	-0.201 ± 0.029
AGTGCGAA	0.4725 ± 0.00067
ACGGGCAA	-0.133 ± 0.057
GATAACGC	0.246 ± 0.0034

Sequence	PBM E-score of 8-mer
TAGGTCGA	-0.111 ± 0.085
GCAGGGGC	-0.193 ± 0.12
GCTAACAC	0.43 ± 0.0048
ACTAAACT	-0.221 ± 0.1
CCCACCTA	0.184 ± 0.016
CTGTCGCA	0.224 ± 0.064
TCTGGAAA	-0.131 ± 0.019
CCACGTAC	0.0376 ± 0.016
CGCGACAA	0.336 ± 0.0038
CACCTCGC	0.458 ± 0.0073
CATGACAC	0.389 ± 0.0048
CACTTGTC	0.402 ± 0.0079
AGGTGAAA	0.347 ± 0.022
CAGTGTGC	0.0644 ± 0.04
CACAGGTC	0.15 ± 0.028
CACTCTAG	0.223 ± 0.0029
ATTGCGAA	0.27169 ± 0.00012
GTGAGAAA	0.458 ± 0.012
ACGGTGCT	0.164 ± 0.072
AGTGTGAG	0.4585 ± 0.0031
AACACCGA	0.234 ± 0.034
ATCAACGG	-0.182 ± 0.042
GAGTCTAC	-0.282 ± 0.068
ACACTTCT	0.4266 ± 0.0042
CTTGACAC	0.43 ± 0.023

Sequence	PBM E-score of 8-mer
GCGCGAAC	0.411 ± 0.017
AAGTGACT	0.092 ± 0.006
AGTTGACG	0.153 ± 0.053
ACTGTGAA	0.378 ± 0.0086
AAGTGGGG	0.189 ± 0.07
TCTGACAA	0.112 ± 0.048
CGCGAGAA	0.32 ± 0.0046
GGCACCCA	0.217 ± 0.018
GCGCGCGA	0.2759 ± 0.00057
TCGGTCCA	-0.365 ± 0.015
GCGTTAAC	0.275 ± 0.056
ACTGTCAG	0.129 ± 0.034
GCGTGCCA	0.163 ± 0.015
CCTACCCC	-0.152 ± 0.039
GAGAGATA	-0.0805 ± 0.045
GACCTGAC	-0.0852 ± 0.017
CGGCGTCA	0.219 ± 0.03
ACCCACAT	0.203 ± 0.096
CACCTTGA	0.383 ± 0.017
GACAACAA	0.194 ± 0.046
AAGGCCGA	-0.191 ± 0.09
ATTCTTTG	-0.109 ± 0.048
CACGCCAC	0.222 ± 0.04
AGACACCA	0.2603 ± 0.00061
CTATACCA	-0.205 ± 0.013

Sequence	PBM E-score of 8-mer
CCGAGGGA	-0.236 ± 0.0027
ACCTGGCA	0.288 ± 0.011
CTGAGCAC	0.0183 ± 0.04
ATAGTAAG	-0.216 ± 0.029
CACTTGCA	0.349 ± 0.0093
ATACTTCC	0.0697 ± 0.018
CAACACTA	0.323 ± 0.04
CGCCTGTC	0.303 ± 0.026
GGCACCGA	-0.0859 ± 0.03
ACATCACT	0.0297 ± 0.063
ACCGACTC	-0.012 ± 0.041
CTTTCACA	0.444 ± 0.0053
ACACATTC	0.387 ± 0.016
ATGGCACC	0.387 ± 0.011
CCTCACAG	0.127 ± 0.049
ACAGGTTA	0.252 ± 0.022
ATCGCACA	0.3241 ± 0.00047
AAATAACC	0.0174 ± 0.057
AACGTGTG	0.3941 ± 0.0015
AATTCATC	-0.0277 ± 0.0079
CCTAGATC	-0.0223 ± 0.021
AACTCAAC	-0.0361 ± 0.029
CCAGTTCA	-0.052 ± 0.044
ACGGGCGC	0.0455 ± 0.05
AGTAGGTG	0.4125 ± 0.00071

Sequence	PBM E-score of 8-mer
GGTGTAAC	0.363 ± 0.027
AGGCGACC	-0.13 ± 0.17
ACTTTTTC	0.124 ± 0.02
ATGTGAAA	0.287 ± 0.019
AAGCGCGA	0.375 ± 0.017
CTCCATCA	0.123 ± 0.077
ATTCCCAG	-0.25 ± 0.009
CCGGTTAC	-0.0412 ± 0.0065
AGGCTGAA	-0.124 ± 0.018
ATGTGCGG	0.0803 ± 0.028
CTACAGAA	0.0244 ± 0.029
CAAACTGG	0.102 ± 0.039
AATTCTAA	-0.128 ± 0.086
CCCACACA	0.17 ± 0.0076
CAGGAGAC	-0.136 ± 0.017
AGTGTTGA	0.395 ± 0.022
AACCTAAG	-0.12 ± 0.084
AGCTAACA	0.209 ± 0.033
ATAGCCAA	-0.2 ± 0.05
AAGTGTAT	0.019 ± 0.037
GCTGGCAC	0.234 ± 0.064
GCTTTACC	-0.126 ± 0.066
AGCCTAGC	-0.00521 ± 0.12
CCTAGGGA	-0.233 ± 0.015
GCACTAGC	0.0942 ± 0.018

Sequence	PBM E-score of 8-mer
AATGTGTG	0.408 ± 0.014
CCAGAGGC	0.0947 ± 0.07
CCATTAAC	0.0966 ± 0.0036
GATATCCC	-0.147 ± 0.05
GGTGCGGA	0.405 ± 0.015
CTCTGAGC	-0.0449 ± 0.047
CAAGCACC	0.129 ± 0.016
GGTGGGCA	0.0512 ± 0.038
ACACCACC	0.405 ± 0.0043
AAGCGCCG	-0.0564 ± 0.022
ATCACACG	0.39 ± 0.0083
ACAACAAT	0.109 ± 0.024
AGTGTAAA	0.287 ± 0.081
AGTGTTTG	0.275 ± 0.036
CCACACCG	0.134 ± 0.063
CAAGGTGC	0.4331 ± 0.00078
CTGTAGCA	-0.0144 ± 0.079
CTTCACCC	0.0387 ± 0.019
AACCAGCA	-0.18 ± 0.047
GCGCAGAA	-0.0316 ± 0.067
CGGTGCTA	0.321 ± 0.0088
ATTGACAC	0.412 ± 0.0065
TCACACCA	0.48075 ± 0.00012
GCAGGGTA	-0.0138 ± 0.034
ATAATGCC	-0.174 ± 0.081
